{"source": "the OligoGym collection"}
{"molecular_target": "NELL2", "assay": "pooled miR-30 sensor sort-seq; sequence = guide strand", "settings": "shRNA"}
{"sequence": "TAAGACGTCAATCTGTAGGGAA", "sensor-assay potency score (higher = more potent)": 0.711}
{"sequence": "TCGACAGCTACAAACAGCCCTG", "sensor-assay potency score (higher = more potent)": -0.27}
{"sequence": "TTACAAACTTTGCAACAGCTGT", "sensor-assay potency score (higher = more potent)": -0.672}
{"sequence": "TTGTGATACACTCATCATGTTC", "sensor-assay potency score (higher = more potent)": -1.15}
{"sequence": "TTGCATGTCGTTCCATTCCCTG", "sensor-assay potency score (higher = more potent)": -1.03}
{"sequence": "TTATTTCTCTGTCCTAGCCAAA", "sensor-assay potency score (higher = more potent)": -1.55}
{"sequence": "TGTCACATTGAACAAAACCATC", "sensor-assay potency score (higher = more potent)": -1.67}
{"sequence": "TTTCACAATAGCACTGATCCAA", "sensor-assay potency score (higher = more potent)": 0.272}
{"sequence": "TAGAGTTTCACACTGGATGGTT", "sensor-assay potency score (higher = more potent)": 0.431}
{"sequence": "TAAAATATCCTGTAGCTCCATG", "sensor-assay potency score (higher = more potent)": -0.475}
{"sequence": "TAACCTTTACAAACTTTGCAAC", "sensor-assay potency score (higher = more potent)": -0.975}
{"molecular_target": "NETO2", "assay": "pooled miR-30 sensor sort-seq; sequence = guide strand", "settings": "shRNA"}
{"sequence": "TAACAACACTTTGAGGACCGAG", "sensor-assay potency score (higher = more potent)": -0.0442}
{"sequence": "TTTCAATAGAACTGCTTCCATC", "sensor-assay potency score (higher = more potent)": -1.24}
{"sequence": "TAATCCACATGAATCTCCCTGT", "sensor-assay potency score (higher = more potent)": 0.411}
{"sequence": "TAAATGAATATTTTGCTCGAAA", "sensor-assay potency score (higher = more potent)": -0.895}
{"sequence": "TTGCTCGAAATCCCAGTCCTTC", "sensor-assay potency score (higher = more potent)": -0.463}
{"sequence": "TTAATCCACATGAATCTCCCTG", "sensor-assay potency score (higher = more potent)": 0.06}
{"sequence": "TTAACATATATAGACTGCCTGA", "sensor-assay potency score (higher = more potent)": -0.881}
{"sequence": "TTGATAATCTAGGAACCTCAAA", "sensor-assay potency score (higher = more potent)": -1.24}
{"sequence": "TTGACGTGGAGCAGCTTCCAAA", "sensor-assay potency score (higher = more potent)": -1.08}
{"sequence": "TTCTTTGACGTGGAGCAGCTTC", "sensor-assay potency score (higher = more potent)": -0.587}
{"sequence": "TTGTTTTCTCCTCTTGTTCTAC", "sensor-assay potency score (higher = more potent)": -0.539}
{"sequence": "TTATTAACAACACTTTGAGGAC", "sensor-assay potency score (higher = more potent)": -0.45}
{"molecular_target": "NEURL2", "assay": "pooled miR-30 sensor sort-seq; sequence = guide strand", "settings": "shRNA"}
{"sequence": "TTCTCCTCGATCTCGACCAGGA", "sensor-assay potency score (higher = more potent)": -0.684}
{"sequence": "TCTTTGTGGAAGCAAACACGTC", "sensor-assay potency score (higher = more potent)": -1.58}
{"sequence": "AAACACGTCCACCACCGCGTAG", "sensor-assay potency score (higher = more potent)": -1.26}
{"sequence": "TATGGTTCCACGAGGAGGGTTG", "sensor-assay potency score (higher = more potent)": -0.457}
{"sequence": "TTGTGGAAGCAAACACGTCCAC", "sensor-assay potency score (higher = more potent)": -0.451}
{"sequence": "TTTATTTCTGGTCTTGGCTGGC", "sensor-assay potency score (higher = more potent)": -0.107}
{"sequence": "ATGATGTGCATGTCGGCCGTGC", "sensor-assay potency score (higher = more potent)": -0.877}
{"sequence": "TAGGCGGCACAGAGTCTGCAGG", "sensor-assay potency score (higher = more potent)": -1.34}
{"sequence": "TTTCTCCTCGATCTCGACCAGG", "sensor-assay potency score (higher = more potent)": -0.592}
{"sequence": "TGTGGAAGCAAACACGTCCACC", "sensor-assay potency score (higher = more potent)": -1.66}
{"sequence": "ATCGGGCAGAGAAAACTCGGGA", "sensor-assay potency score (higher = more potent)": -0.832}
{"molecular_target": "NEUROD6", "assay": "pooled miR-30 sensor sort-seq; sequence = guide strand", "settings": "shRNA"}
{"sequence": "TTAAGTTGTCCAGAGCGTCGTT", "sensor-assay potency score (higher = more potent)": -0.144}
{"sequence": "TTTGTCTTAATTAGACAGGGGA", "sensor-assay potency score (higher = more potent)": -0.0326}
{"sequence": "TAATTCATCTTGCATTGTGAGA", "sensor-assay potency score (higher = more potent)": -0.914}
{"sequence": "TTGTCTTAATTAGACAGGGGAG", "sensor-assay potency score (higher = more potent)": -1.08}
{"sequence": "TCAGAAACTAGTAAACACCTTA", "sensor-assay potency score (higher = more potent)": 0.248}
{"sequence": "TTTGTTGTCTTTTTTTTCCTAA", "sensor-assay potency score (higher = more potent)": -0.154}
